High-throughput results deposited in PubChem BioAssay by National Center for Advancing Translational Sciences (NCATS).
Pf growth 96h: inhibits malaria parasite growth, 96 h; 320,000 compounds, 6.9% hits; P. falciparum luciferase reporter growth, 96 h; Potency, µM (titrated, usually from 28.7 µM), without a hit: top-dose activity change, negative = inhibition, actives largely listed as inhibitors; note: % is set by controls: 0 for no effect and ±100 for the full control effect
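Infected RBCs, 2% Hct / 0.05% parasitemia final; luciferase-reporter P. falciparum; cpd 96 h, 37 C, 5% CO2; luciferase detection reagent; luminescence.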
Sm TGR inh: inhibitors of Schistosoma mansoni thioredoxin glutathione reductase | AID 485364 | purified TGR, DTNB reduction, TNB absorbance 405 nm | 360,000 compounds, 3% hits | Potency, µM (top dose mostly 114 µM), without a hit: top-dose activity change, negative = inhibition, hits mostly inhibitors | Q962Y6; note: % is set by controls: 0 for no effect and ±100 for the full control effect; nearly all actives have a fitted effect of over 60% in size
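Kinetic colorimetric format: TGR-catalysed, NADPH-driven DTNB reduction monitored via TNB absorbance. Enzyme dispensed at 20 nM; compound exposure 15 min at room temperature before reaction start.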
Pf growth 48h: P. falciparum growth inhibition at 48 hours (one generation); 310,000 compounds, 5.9% hits; Potency, µM (series often up to 28.7 µM), for inactives: at the highest dose activity change, negative = inhibition, most hits filed as inhibitors; P. falciparum luciferase growth in erythrocytes, 48 h; note: % is set by controls: 0 for no effect and ±100 for the full control effect
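Here the parasites carry a stable luciferase gene and grow inside erythrocytes in Albumax-based RPMI medium with compound for one erythrocytic cycle. Activity is scored as loss of luminescent signal.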
SARS PLP yeast: blocks SARS-CoV papain-like protease in a yeast assay; S. cerevisiae expressing SARS-CoV PLpro, growth rescue; Potency, µM (doses to about 32.9 µM), for inactives: top-dose activity, positive = growth rescue, most hits filed as activators; 330,000 compounds, 0.19% hits; AID 485353; calls by dose curve; note: 0% is about no effect; nearly all actives have a fitted effect of over 55% in size
The depositor's hits bear a star; ? = inconclusive; nt = not tested or not shown; ! = not active in a repeat; [ ] = remark or other dose. An excerpt weighted towards active compounds, which were near 12% of everything screened. Unless noted, calls come from the whole dose curve; as a rule, active = well fitted curve in the direction sought with a large enough effect; inconclusive = small, poorly fitted or top-dose-only effect, or another doubt; inactive = no such curve, though single readings can be large; an effect the other way counts as inactive or inconclusive. Potency is the fitted concentration of half-maximal effect.

SMILES	Pf growth 96h	Sm TGR inh	Pf growth 48h	SARS PLP yeast
Cc1ccc(C)c(NC(=O)C(=O)NCCc2csc(-c3cccc(F)c3)n2)c1	nt	-7%	nt	nt
O=C(COCc1cc(-c2ccc(F)cc2)on1)Nc1cc(Cl)cc(Cl)c1	nt	8%	nt	nt
Oc1ccc(/C=N/Nc2ccnc3cc(Cl)ccc23)c(O)c1O	?	-28%	?	23%
CSCC[C@H](NC(=O)C1CCN(S(=O)(=O)c2ccc(C)cc2)CC1)C(=O)NCc1ccco1	?	45µM*	?	-4%
CC(C)c1ccc(OCC(=O)Nc2ccc3oc(=O)ccc3c2)cc1	3.3µM*	-8%	-14%	-4%
CC1CC(=O)C2=C(C1)Nc1ccccc1SC2c1ccc(F)cc1 (centres undefined)	4.1µM*	-9%	12µM*	-17%
COCCn1c(N/N=C(C)/C=C/c2ccccc2)nc2c1c(=O)[nH]c(=O)n2C	?	25µM*	-7%	0%
O=C1NC(Cc2ccccc2)c2nc3cc(F)ccc3c(=O)n2-c2ccccc21 (centres undefined)	nt	nt	nt	1%
O=C(CC(=O)c1ccccc1)Nc1ccc(Cl)cc1	23%	32µM*	34%	-6%
Cc1cc(C(=O)Nc2cc(C(F)(F)F)ccc2N2CCOCC2)no1	?	-8%	?	?
O=C(NCc1ccc2c(c1)OCO2)c1ccc(Cl)nc1	-1%	10%	45%	1%
C/C(N)=C(/C#N)C(=O)CSc1nnc(Nc2c(C)cccc2C)s1	12µM*	-6%	?	20%
CCOC(=O)C1CCCN(S(=O)(=O)c2ccc(Cl)nc2)C1 (centres undefined)	7%	-2%	?	4%
O=S(=O)(CCc1ccncc1)Cc1ccc2c3c(cccc13)CC2	6%	40µM*	7%	-2%
CCC(=O)N1c2ccccc2CC1C(=O)NCCCN1CCN(c2cc(C)ccc2C)CC1 (centres undefined)	nt	5%	nt	nt
COc1ccc(NC(=S)N(CCc2ccc(OC)c(OC)c2)Cc2ccccn2)cc1	12µM*	-1%	?	-2%
CCc1nc(SCc2ccc(C(=O)OC)o2)c2c(=O)n(C)c(=O)n(C)c2n1	2.6µM*	3%	8.3µM*	-13%
CCCn1nc(C(=O)NNC(=O)CCCOc2ccc(C)cc2)c2ccccc2c1=O	-3%	-7%	-3%	?
COc1ccccc1N(CC(=O)NCCSCc1ccccc1)S(=O)(=O)c1ccc(C)cc1	2.6µM*	11%	?	-3%
Cc1cccc(/C=C(\c2nc3ccccc3[nH]2)S(=O)(=O)c2ccccc2)c1	?	?	3.7µM*	-6%
N#CCCN/N=C(/Cc1nc2ccccc2[nH]1)c1cccc(Cl)c1	nt	-17%	10µM*	6%
CCOC(=O)CN(Cc1ccccc1)C(C(=O)NC1CCCCC1)c1ccccc1 (centres undefined)	nt	-6%	nt	nt
Cc1ccc(S(=O)(=O)N2CC=C(c3c(C)n(CC(=O)N4CCCC4)c4ccccc34)CC2)cc1C	nt	-31%	nt	nt
COc1ccc2c(c1)C(=O)/C(=C/C=C/c1ccccc1)CC2	2.3µM*	45µM*	?	3%
Cc1cc(=O)n2nc(N3CCC(C(=O)NCc4ccccc4F)CC3)sc2n1	?	-18%	-6%	11µM*
SMILES	Pf growth 96h	Sm TGR inh	Pf growth 48h	SARS PLP yeast
COc1ccc(S(=O)(=O)N(CC(=O)NCc2ccco2)c2ccccc2OC)cc1	1%	-31%	?	-13%
COc1ccc(Nc2ccnc3ccccc23)cc1	?	-8%	12µM*	2%
O=C1CCCN2N=C(SCC(=O)Nc3ccc(Cl)cc3)SC2=N1	10µM*	3%	-13%	0%
CC1CCCC(C)N1C(=O)COC(=O)/C=C/c1ccco1 (centres undefined)	nt	nt	nt	-1%
Cc1ccc(C(=O)NC(=S)NNS(=O)(=O)c2ccc(C)cc2)cc1	8%	22µM*	2%	-12%
COc1ccc(C(=O)N/C(=C\c2ccco2)C(=O)NCc2cccnc2)cc1	1.2µM*	?	33%	-5%
CC(=O)Nc1ccc(NC(=O)CCn2c(=S)oc3ccccc32)cc1	17%	-9%	21%	1%
CCn1cc(C(=O)NCc2ccccc2Cl)c(=O)c2cc(S(=O)(=O)N3CCc4ccccc4C3)ccc21	nt	-2%	nt	nt
Cc1ccc(S(=O)(=O)CCC(=O)NCc2ccco2)cc1	nt	40µM*	18%	2%
CN(Cc1ccccc1)C(=O)CC(c1ccccc1)c1cc(Cl)ccc1O (centres undefined)	10µM*	9%	?	-1%
